Test results: PubChem BioAssay AID504582 (Broad Institute, 2011)
Screen size: about 340,000 compounds; about 2,300 (0.68%) were called active. The list comes from a sample in which actives are over-represented; it also holds similar structures and randomly drawn compounds. Values without a mark were called inactive. No stated cut-off is given here; in the data, active means growth rescue above about 28% (passing the limit was not always enough); inconclusive means no clear call, values can overlap the other calls.

test: rescue of yeast from PfHsp40 toxicity, primary screen, S. cerevisiae, ATP luminescence (AID 504582);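 further: yeast W303a lacking pdr1 and pdr3 grown in galactose medium; growth measured after three days at 30 °C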; conditions: S. cerevisiae expressing PfHsp40, growth rescue, at 12.5 µM, active compounds read high

| SMILES | growth rescue |
| --- | --- |
| Cc1cc(Nc2cccc(C)c2C)n2ncnc2n1 | -0.558% |
| O=C(NN=Cc1ccccc1O)NN=Cc1ccccc1O | -0.914% |
| COc1ccc(CCNc2nc(C)cc(C)n2)cc1OC | 0.933% |
| CCC(C(=O)NCCC(C)C)N(Cc1ccccc1Cl)C(=O)c1snc(C(N)=O)c1N (centres undefined) | 0.982% |
| CCc1ccc(C(=O)NNC(=O)C2CCN(c3ncnc4sc(C)c(C)c34)CC2)cc1 | 4.88% |
| CC(C)CNC(=O)COC(=O)/C=C/c1ccccc1[N+](=O)[O-] | -0.287% |
| Oc1ccc(-c2nnc(Nc3ccccc3)c3ccccc23)cc1 | -0.3% |
| Cn1ccc(=Nc2ccc(NC(=O)c3ccc(N=c4ccn(C)c5ccc([N+](=O)[O-])cc45)cc3)cc2)cc1 | 236% (active) |
| CCNC(=O)c1cnn(-c2ccccc2)c1-c1ccccc1 | -3.15% |
| COc1ccccc1NC(=S)N1CCN(C(c2ccccc2)c2ccccc2)CC1 | -0.67% |
| O=C(CCC(=O)N1CCCC1)Nc1ccc([N+](=O)[O-])cc1 | -0.401% |
| O=C(CSc1nc(C2CC2)nc2ccccc12)Nc1ccc2c(c1)OCCO2 | 0.157% |
| CSCCC(NC(=O)c1ccccc1)C(=O)N1CCN(Cc2ccc(Cl)cc2)CC1 (centres undefined) | 0.474% |
| Nc1cccnc1Sc1ccccc1 | -0.346% |
| C=CCN1CC(C)/C(=N\O)CC1C (centres undefined) | -0.962% |
| Cc1c(NC(=O)C(C)Oc2cccc(Cl)c2)c(=O)n(-c2ccccc2)n1C (centres undefined) | 0.003% |
| O=C(CCc1nnc2ccc(NCCCN3CCCC3=O)nn12)NCc1ccccc1Cl | -0.483% |
| CCOC(=O)C1CCN(Cc2coc3ccc(Cl)cc3c2=O)CC1 | -0.75% |
| COc1ccc(-n2cnc3cc(C(=O)NC4CCCC4)ccc32)cc1 | 3.16% |
| CC(=O)Nc1ccc(S(=O)(=O)NCC(=O)OCC(=O)c2ccc[nH]2)cc1 | -1.02% |
| CCn1c(O)c2ccc(C(=O)N=NC(=O)c3cccnc3)cc2c1O | -1.24% |
| COC(=O)c1sc(N)c(C(=O)OC)c1COC(=O)CNS(=O)(=O)c1ccc(C)cc1 | 0.164% |
| O=C(NCCCn1ccnc1)c1cc(-c2ccccc2)on1 | -0.876% |
| Cc1ccc(C(NC(=O)N2CCCC2)C(Cl)(Cl)Cl)cc1F (centres undefined) | -0.492% |

| SMILES | growth rescue |
| --- | --- |
| Cc1onc(-c2c(Cl)cccc2Cl)c1C(=O)NNC(=O)c1c(-c2c(Cl)cccc2Cl)noc1C | -0.106% |
| COc1cc(C)cc(CN2CCC(Cc3ccccc3)CC2)c1O | 0.509% |
| CC1=CC(C)(C)N(C(=O)CSc2nnc(-c3ccccc3)o2)c2ccc(C)cc21 | 81.1% (active) |
| CC/C(=C\c1ccc(Cl)cc1)c1ccncc1 | 0.0255% |
| COc1ccc2c(c1)OC(O)(C(F)(F)C(F)F)CC2=O (centres undefined) | 0.213% |
| CC(C)(CNC(=O)c1ccc(Cl)c(S(=O)(=O)N2CCc3ccccc3C2)c1)N1CCOCC1 | -1.18% |
| COc1ccc(OC(C)C(=O)Nc2cccnc2)cc1 (centres undefined) | -0.665% |
| Cn1c(C(=O)N2CCCC(C(=O)NCc3ccccc3)C2)cc2sccc21 (centres undefined) | 0.412% |
| COc1ccc2c(c1)CCc1c(C(=O)N3CCc4ccccc4C3)noc1-2 | 182% (active) |
| CCOc1ccc(NC(=O)N2CC=C(n3c(=O)[nH]c4ccccc43)CC2)cc1 | -0.78% |
| COc1ccc(OCC(O)CN(C)C(=O)C(C)Oc2ccccc2)cc1 (centres undefined) | -0.614% |
| COc1ccc(OC)c(C(=O)c2ccc(C(=O)N3CCN(Cc4csc(C)n4)CC3)cc2)c1 | -1.18% |
| O=C(O)c1ccc(N/N=C/c2cn(-c3ccccc3)nc2-c2cccs2)cc1 | 0.668% |
| CCN(CC)C(=O)COc1coc(CN2CCN(Cc3ccccc3)CC2)cc1=O | -0.869% |
| O=C(/C=C/c1cccc([N+](=O)[O-])c1)OCC(=O)N1CCOCC1 | -0.951% |
| O=C(NCC1COc2ccccc2O1)C1(c2ccccc2)CCCC1 (centres undefined) | 2.05% |
| C#CCNc1nc(C(C)C)nc2c1nnn2Cc1ccccc1F | -0.851% |
| CSc1nccc(NC(=O)c2ccc(C(C)(C)C)cc2)n1 | 733% (active) |
| COCc1c(N)c(C)nc(Cl)c1C#N | 51% (active) |
| CCN(CC)CCCNC(=O)CCn1nc(-c2ccc(Cl)cc2)ccc1=O | -0.666% |
| CCOC(=O)C(C)Oc1cccc2c(=O)n(CC(=O)N3CCc4ccccc43)ccc12 (centres undefined) | 92.2% (active) |
| Cc1cc(NC(=O)CN2CCCC(C)C2)n(-c2nc3ccccc3s2)n1 (centres undefined) | -1.25% |
| O=C1/C(=C/c2coc3ccc(O)cc3c2=O)SC(=S)N1c1ccccc1 | -0.334% |
| COc1cccc(C2c3[nH]c4ccccc4c3CCN2Cc2cccc(C)n2)c1 (centres undefined) | 1.72% |

| SMILES | growth rescue |
| --- | --- |
| COc1ccc(NS(=O)(=O)c2cc(NC(=O)c3ccc(S(=O)(=O)N(C)C)cc3)ccc2N2CCOCC2)cc1 | 0.23% |
| CCOC(=O)CCNC(=O)N1CCCC(C(=O)c2ccccc2SC)C1 (centres undefined) | -0.934% |
| O=S(=O)(NC1CC2CCC1C2)c1ccc(Cl)cc1 (centres undefined) | 74.5% (active) |
| Cc1cc(C)n(CC(O)COc2ccc(C(C)(C)C)cc2)n1 (centres undefined) | 0.193% |
| CC12CCC(=O)N1C(C(=O)NCCN1C(=O)S/C(=C\c3ccccc3F)C1=O)CS2 (centres undefined) | -1.34% |
| O=c1oc2ccccc2cc1-c1csc(Nc2ccc(O)cc2)n1 | 77.4% (active) |
| NC(=O)C1CCN(C(=O)c2cn(-c3ccccc3)nc2-c2cccnc2)CC1 | -1.23% |
| CSc1ncccc1C(=O)NCc1ccccc1Cl | 1.68% |
| Cn1nccc1C(=O)N1CCCC(C(=O)c2ccc(Oc3ccccc3)cc2)C1 (centres undefined) | 1.09% |
| CCOc1cccc(NC(=O)Cn2nc(-c3ccc4c(c3)OCCO4)ccc2=O)c1 | 1.19% |
| Cc1onc(-c2ccccc2)c1C(=O)N=C(N)c1ccc(Cl)cc1 | -1% |
| CC(=NCc1ccc2c(c1)OCO2)C1=C(O)c2ccccc2C1=O | 47.2% (active) |
| COCCN(C(=O)c1ccccc1F)c1c(N)n(Cc2ccccc2)c(=O)[nH]c1=O | -0.643% |
| Cc1ccc2[nH]c(=O)c(CN(CCCN(C)C)C(=O)Nc3cccc(Cl)c3)cc2c1 | -0.771% |
| NC(=O)NC(=O)CSc1nc2cc([N+](=O)[O-])ccc2n1-c1cccc(C(F)(F)F)c1 | 0.555% |
| COc1cccc(C(O)c2nc3ccccc3n2C)c1 (centres undefined) | -0.645% |
| C=CCc1ccc(OCC(O)CN2CCN(Cc3ccccc3)CC2)c(OC)c1 (centres undefined) | -0.721% |
| Cc1ccc(OCC(=O)NNC(=S)NCc2ccccc2)cc1 | -0.289% |
| Nc1cc(N)nc(SCc2ccc(Cl)cc2)n1 | 0.722% |
| Cc1cccc(CCNS(=O)(=O)c2ccc(S(=O)(=O)NC3CCCC3)cc2)c1 | 0.473% |
| O=C(NCCCN1CCOCC1)c1cc(-c2ccc(Cl)cc2)on1 | 0.597% |
| O=C(Cn1nnc(-c2ccccc2)n1)N/N=C/c1ccc(-c2ccc(Cl)cc2)o1 | -1.63% |
| CCC(=O)Nc1sc(C(=O)Nc2ccccc2)c(C)c1C(=O)OC | 4.36% |
| O=C(OCC(=O)c1c[nH]c2ccccc12)c1cccc(O)c1 | -0.5% |

| SMILES | growth rescue |
| --- | --- |
| O=C(Nc1ccc(OC(F)(F)F)cc1)c1ccc2c(c1)no[n+]2[O-] | 178% (active) |
| Cc1cc(C(=O)CC#N)c(C)n1CC(F)(F)F | 0.147% |
| COC(=O)/C=C\C(=O)Nc1cccc([N+](=O)[O-])c1 | 233% (active) |
| CC1(C)CC(=O)c2c(n(S(=O)(=O)c3ccccc3)c3ccc(NS(=O)(=O)c4ccccc4)cc23)C1 | -0.451% |
| CSCc1cc(N(C)C)nc(SCc2ccc(Cl)cc2Cl)n1 | 119% (active) |
| CCOC(=O)c1cnc(-n2nc(C)cc2C)nc1NNc1cc(C)nc(-c2ccccc2)n1 | 0.854% |
| O=S(=O)(NC1CC1)c1ccc(Cl)cc1 | -0.92% |
| CCn1c(/C=C/Nc2ccccc2)[n+](CC)c2ccc(C(=O)OCC(F)(F)F)cc21 | -1.14% |
| COC(=O)C1=C(NC(=O)C(C)(C)C)CCS1 | -1.07% |
| CC(C)CN(CC(C)C)C(=O)CN1c2cccc3cccc(c23)S1(=O)=O | 29.2% (active) |
| COc1cccc(CNC(=O)CCC2CCCN(C(=O)c3cc(C)[nH]n3)C2)c1 (centres undefined) | 1.27% |
| COc1ccc(NS(=O)(=O)c2ccc(NC(=S)NC(=O)/C=C/c3ccc(C)cc3)cc2)nn1 | -1.55% |
| Cc1ccc2c(c1)N(CC(=O)N1CCOCC1)C(=O)CO2 | -0.417% |
| O=C(Cc1ccc(Br)cc1)NCCc1ccccc1 | 1.3% |
| CC12CCC(C(=O)N(NC(=O)c3ccccc3O)C1=O)C2(C)C (centres undefined) | 64.6% (active) |
| CC(=O)Oc1ccc(C)cc1N1C(=O)c2ccc(C(=O)O)cc2C1=O | 103% (active) |
| Cn1ncc(Br)c1C(=O)NC1CCCC1 | -0.467% |
| CC(=O)/C(=N\Nc1ccc(Cl)cc1Cl)Sc1cccc2cccnc12 | 67.7% (active) |
| Cc1ccc(N2C(=O)C3N=NN(CC(=O)N4N=C(c5cccc6ccccc56)CC4c4ccccc4)C3C2=O)cc1 (centres undefined) | -1.11% |
| CN1c2ccc([N+](=O)[O-])cc2C(C)(C)C12C=Cc1cc(C(=O)O)ccc1O2 (centres undefined) | 200% (active) |
| CC1=C(C)CC(C(=O)NNC(=O)c2ccccc2O)C(C(=O)O)C1 (centres undefined) | 1.17% |
| CCCCCCCCCCCCn1ccc(=N)cc1 | 174% (active) |
